# Assay results from the supplement of paper PMC11732987, “Enantioselective OTUD7B fragment discovery through chemoproteomics screening and high-throughput optimisation” (Communications Chemistry, 2025).
# A number with no mark means an inactive call.
# Experiments:
# Assay in all cases: log2 ratio of Biotin-Ahx-Ub-VS probe labelling (fragment/DMSO); higher = less target engagement (more negative = stronger competition), active = hit call of the paper (q ≤ 0.05, log2 ratio ≤ -1)
# Details in all cases: compound concentration: 200 uM; treatment time: 3 h
# OTUD6B = target: T1, OTUD6B (UniProt Q8N6M0)
# T1 sequence (whole entry): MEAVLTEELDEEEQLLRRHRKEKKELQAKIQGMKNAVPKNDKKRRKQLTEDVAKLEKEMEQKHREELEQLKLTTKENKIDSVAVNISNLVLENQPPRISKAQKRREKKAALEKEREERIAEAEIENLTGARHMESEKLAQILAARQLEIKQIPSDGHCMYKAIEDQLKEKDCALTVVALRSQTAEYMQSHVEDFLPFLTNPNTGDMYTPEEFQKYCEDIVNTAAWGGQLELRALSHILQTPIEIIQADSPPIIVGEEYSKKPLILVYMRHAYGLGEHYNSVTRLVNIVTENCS
# Method in brief: (§1)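 Fragment (200 µM) or vehicle was incubated for 3 h with triplicate HEK293T lysate samples of 495 µg, which were then treated with Biotin-Ahx-Ub-VS at 0.5 µM final for 1 h. Labelled DUBs were enriched on NeutrAvidin, digested with LysC and trypsin, and analysed by diaPASEF LC-MS/MS. Values are average log2 fragment/vehicle ratios from an unpaired t-test on global-median-normalised Spectronaut label-free quantities, using proteins with ≥2 unique peptides.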
# OTUD7B = target: T2, OTUD7B (UniProt Q6GQQ9)
# T2 sequence (whole entry): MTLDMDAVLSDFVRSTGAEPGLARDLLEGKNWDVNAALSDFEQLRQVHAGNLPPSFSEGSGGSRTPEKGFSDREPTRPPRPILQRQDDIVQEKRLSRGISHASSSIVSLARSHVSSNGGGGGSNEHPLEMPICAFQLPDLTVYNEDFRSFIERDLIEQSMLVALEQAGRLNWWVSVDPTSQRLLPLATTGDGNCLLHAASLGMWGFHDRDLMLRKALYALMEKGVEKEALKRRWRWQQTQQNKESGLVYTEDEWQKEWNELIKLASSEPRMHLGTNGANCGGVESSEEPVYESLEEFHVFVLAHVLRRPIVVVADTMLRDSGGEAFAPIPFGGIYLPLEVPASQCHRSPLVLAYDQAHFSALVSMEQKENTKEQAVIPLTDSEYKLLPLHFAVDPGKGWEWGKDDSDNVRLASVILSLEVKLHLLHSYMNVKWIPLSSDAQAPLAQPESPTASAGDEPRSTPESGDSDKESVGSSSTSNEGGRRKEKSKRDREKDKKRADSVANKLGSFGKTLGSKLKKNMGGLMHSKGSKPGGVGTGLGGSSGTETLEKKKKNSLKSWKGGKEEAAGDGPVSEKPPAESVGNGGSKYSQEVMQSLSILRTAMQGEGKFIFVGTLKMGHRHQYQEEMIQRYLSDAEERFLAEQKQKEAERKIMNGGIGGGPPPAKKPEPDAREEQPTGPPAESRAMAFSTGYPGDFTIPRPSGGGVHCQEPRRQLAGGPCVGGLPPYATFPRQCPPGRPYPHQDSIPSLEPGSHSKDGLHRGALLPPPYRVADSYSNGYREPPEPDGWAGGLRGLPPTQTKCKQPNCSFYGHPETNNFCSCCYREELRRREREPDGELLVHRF
# Method in brief: as §1
# PRPF8 = PRPF8 (UniProt Q6P2Q9)
# Method in brief: as §1
# PSMD7 = target: T3, PSMD7 (UniProt P51665)
# T3 sequence (whole entry): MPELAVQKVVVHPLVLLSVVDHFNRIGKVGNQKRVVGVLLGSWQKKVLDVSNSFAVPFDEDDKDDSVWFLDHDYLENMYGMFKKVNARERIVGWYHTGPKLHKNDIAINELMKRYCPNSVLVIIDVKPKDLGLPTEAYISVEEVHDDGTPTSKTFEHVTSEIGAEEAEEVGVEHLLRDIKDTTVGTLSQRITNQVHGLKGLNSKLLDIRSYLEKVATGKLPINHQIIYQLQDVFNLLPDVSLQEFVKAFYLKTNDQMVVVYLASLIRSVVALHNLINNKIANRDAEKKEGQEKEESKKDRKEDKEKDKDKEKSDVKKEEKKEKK
# Method in brief: as §1
# UCHL1 = UCHL1 (UniProt P09936)
# UCHL1, sequence (P09936 whole entry, looked up): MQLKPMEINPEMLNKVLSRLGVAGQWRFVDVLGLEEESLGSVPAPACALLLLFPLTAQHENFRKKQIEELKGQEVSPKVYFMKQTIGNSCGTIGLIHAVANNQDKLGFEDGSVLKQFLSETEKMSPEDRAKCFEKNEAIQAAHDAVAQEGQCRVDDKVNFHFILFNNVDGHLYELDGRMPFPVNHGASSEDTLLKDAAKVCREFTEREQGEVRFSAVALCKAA
# Method in brief: as §1
# UCHL3 = target: T4, UCHL3 (UniProt P15374)
# T4 sequence (whole entry): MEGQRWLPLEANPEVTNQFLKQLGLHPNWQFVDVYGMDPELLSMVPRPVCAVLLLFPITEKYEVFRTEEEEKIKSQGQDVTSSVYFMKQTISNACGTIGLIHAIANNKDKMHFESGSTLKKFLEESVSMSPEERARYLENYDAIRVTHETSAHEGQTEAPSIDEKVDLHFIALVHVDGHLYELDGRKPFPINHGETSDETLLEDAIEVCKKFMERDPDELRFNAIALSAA
# Method in brief: as §1
# UCHL5 = target: T5, UCHL5 (UniProt Q9Y5K5)
# T5 sequence (whole entry): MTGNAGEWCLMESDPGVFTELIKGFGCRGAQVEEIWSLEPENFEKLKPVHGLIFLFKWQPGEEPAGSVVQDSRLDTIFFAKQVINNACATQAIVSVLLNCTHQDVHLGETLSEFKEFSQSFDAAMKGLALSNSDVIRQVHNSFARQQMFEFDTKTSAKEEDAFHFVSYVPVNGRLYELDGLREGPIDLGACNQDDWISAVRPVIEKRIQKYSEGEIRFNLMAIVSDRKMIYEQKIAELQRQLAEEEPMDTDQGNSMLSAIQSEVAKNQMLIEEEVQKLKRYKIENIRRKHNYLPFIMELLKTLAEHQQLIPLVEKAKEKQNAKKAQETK
# Method in brief: as §1
# USP10 = USP10 (UniProt Q14694)
# USP10, sequence (Q14694 whole entry): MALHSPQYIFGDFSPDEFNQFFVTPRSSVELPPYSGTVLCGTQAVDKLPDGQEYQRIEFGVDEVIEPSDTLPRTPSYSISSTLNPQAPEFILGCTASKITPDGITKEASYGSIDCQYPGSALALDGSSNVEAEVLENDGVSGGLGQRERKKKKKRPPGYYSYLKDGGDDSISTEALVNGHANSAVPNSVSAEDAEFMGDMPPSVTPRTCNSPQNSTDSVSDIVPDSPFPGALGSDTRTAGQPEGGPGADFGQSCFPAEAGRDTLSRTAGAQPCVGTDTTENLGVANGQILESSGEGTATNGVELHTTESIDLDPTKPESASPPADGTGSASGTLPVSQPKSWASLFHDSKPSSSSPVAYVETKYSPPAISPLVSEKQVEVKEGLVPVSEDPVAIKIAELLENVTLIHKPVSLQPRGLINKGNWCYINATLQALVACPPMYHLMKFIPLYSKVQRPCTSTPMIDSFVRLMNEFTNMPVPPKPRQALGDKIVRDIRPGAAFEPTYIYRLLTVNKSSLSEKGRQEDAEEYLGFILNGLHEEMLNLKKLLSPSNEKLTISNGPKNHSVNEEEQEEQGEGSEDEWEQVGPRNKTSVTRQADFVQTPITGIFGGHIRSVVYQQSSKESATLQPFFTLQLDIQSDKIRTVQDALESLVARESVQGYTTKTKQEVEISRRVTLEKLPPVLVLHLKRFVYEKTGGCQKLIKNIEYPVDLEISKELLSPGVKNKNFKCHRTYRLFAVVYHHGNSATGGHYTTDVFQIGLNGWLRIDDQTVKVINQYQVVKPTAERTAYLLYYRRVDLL
# Method in brief: as §1
# USP15 = target: T6, USP15 (UniProt Q9Y4E8)
# T6 sequence (whole entry): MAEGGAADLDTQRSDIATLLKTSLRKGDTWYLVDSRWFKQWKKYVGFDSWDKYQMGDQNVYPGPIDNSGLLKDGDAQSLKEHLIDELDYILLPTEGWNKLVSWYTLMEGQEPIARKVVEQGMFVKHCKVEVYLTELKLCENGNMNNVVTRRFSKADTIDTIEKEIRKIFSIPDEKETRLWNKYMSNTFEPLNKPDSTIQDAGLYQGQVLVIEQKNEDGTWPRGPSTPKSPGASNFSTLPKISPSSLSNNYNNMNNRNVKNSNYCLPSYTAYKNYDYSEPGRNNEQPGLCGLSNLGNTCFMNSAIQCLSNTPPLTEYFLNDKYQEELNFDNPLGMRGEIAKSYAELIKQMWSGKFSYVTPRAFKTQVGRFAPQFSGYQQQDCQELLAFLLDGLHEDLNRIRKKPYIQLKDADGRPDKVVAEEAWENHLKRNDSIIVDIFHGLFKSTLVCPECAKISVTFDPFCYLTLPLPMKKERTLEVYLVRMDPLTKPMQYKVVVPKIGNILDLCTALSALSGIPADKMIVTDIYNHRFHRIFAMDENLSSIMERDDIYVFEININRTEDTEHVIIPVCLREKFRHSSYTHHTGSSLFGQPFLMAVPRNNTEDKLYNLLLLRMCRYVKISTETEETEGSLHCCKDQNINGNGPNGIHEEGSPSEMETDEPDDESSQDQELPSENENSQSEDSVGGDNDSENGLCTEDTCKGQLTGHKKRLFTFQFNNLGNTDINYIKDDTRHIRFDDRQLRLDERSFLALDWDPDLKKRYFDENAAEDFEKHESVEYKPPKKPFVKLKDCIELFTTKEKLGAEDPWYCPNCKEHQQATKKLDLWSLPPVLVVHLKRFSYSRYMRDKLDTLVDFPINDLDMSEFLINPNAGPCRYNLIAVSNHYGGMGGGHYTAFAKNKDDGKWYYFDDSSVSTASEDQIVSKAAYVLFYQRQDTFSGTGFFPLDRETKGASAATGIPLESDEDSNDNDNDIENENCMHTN
# Method in brief: as §1
# USP16 = USP16 (UniProt Q9Y5T5)
# USP16, sequence (Q9Y5T5 whole entry, looked up): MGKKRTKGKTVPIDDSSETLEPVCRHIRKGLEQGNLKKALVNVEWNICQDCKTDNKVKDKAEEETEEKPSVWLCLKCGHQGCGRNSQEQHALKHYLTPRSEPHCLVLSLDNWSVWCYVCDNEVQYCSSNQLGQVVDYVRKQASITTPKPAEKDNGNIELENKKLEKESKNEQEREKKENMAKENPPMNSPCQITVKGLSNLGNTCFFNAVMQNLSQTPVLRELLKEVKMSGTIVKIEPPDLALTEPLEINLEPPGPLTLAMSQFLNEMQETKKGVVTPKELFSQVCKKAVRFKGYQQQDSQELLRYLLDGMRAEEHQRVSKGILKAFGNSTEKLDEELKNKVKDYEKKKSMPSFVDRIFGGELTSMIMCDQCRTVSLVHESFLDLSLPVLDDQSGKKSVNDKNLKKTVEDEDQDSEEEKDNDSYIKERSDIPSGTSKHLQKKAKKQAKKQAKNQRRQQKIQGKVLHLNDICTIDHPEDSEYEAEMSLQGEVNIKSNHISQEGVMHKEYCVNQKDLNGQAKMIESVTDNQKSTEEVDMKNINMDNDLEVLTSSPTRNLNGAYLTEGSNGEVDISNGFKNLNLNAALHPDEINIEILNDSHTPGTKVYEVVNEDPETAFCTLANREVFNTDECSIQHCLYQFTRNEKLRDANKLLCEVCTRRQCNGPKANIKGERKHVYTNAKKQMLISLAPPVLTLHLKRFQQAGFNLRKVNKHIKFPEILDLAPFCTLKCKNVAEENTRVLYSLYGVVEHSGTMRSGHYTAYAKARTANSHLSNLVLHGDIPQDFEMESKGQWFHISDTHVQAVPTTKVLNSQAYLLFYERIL
# Method in brief: as §1
compound,measurement,setting,value
Cc1c(C#N)c(NC(=O)CCl)n(Cc2ccco2)c1C,log2 ratio of Biotin-Ahx-Ub-VS probe labelling,OTUD6B,-0.163
same,log2 ratio of Biotin-Ahx-Ub-VS probe labelling,OTUD7B,-1.87 (active)
same,log2 ratio of Biotin-Ahx-Ub-VS probe labelling,PRPF8,0.194
same,log2 ratio of Biotin-Ahx-Ub-VS probe labelling,PSMD7,0.0239
same,log2 ratio of Biotin-Ahx-Ub-VS probe labelling,UCHL1,-1.43 (active)
same,log2 ratio of Biotin-Ahx-Ub-VS probe labelling,UCHL3,0.496
same,log2 ratio of Biotin-Ahx-Ub-VS probe labelling,UCHL5,-0.133
same,log2 ratio of Biotin-Ahx-Ub-VS probe labelling,USP10,-0.259
same,log2 ratio of Biotin-Ahx-Ub-VS probe labelling,USP15,-0.505
same,log2 ratio of Biotin-Ahx-Ub-VS probe labelling,USP16,-0.818
